Measurements published in PubChem BioAssay (Tox21).
Results filed as inconclusive are left out. A call without a number means that no potency is given here. Activity calls are given as the source filed them. Unless noted, the call rests on the fitted dose curve; in most records, active means well fitted curve in the direction sought with a large enough effect in the repeat runs; inconclusive means weak or mixed curves; inactive means no such curve, though single readings can be large; an effect the other way counts as inactive or inconclusive.

Key:
[1] = qHTS assay to identify small molecule antagonists of the thyroid receptor (TR) signaling pathway - cell viability counter screen (AID 743064); further: nearly all actives have a fitted effect of over 50% in size; further: potency means the concentration at half of the fitted maximal effect
How it was run: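 GH3.TRE-Luc cells, 4 h pre-plating; cpd + T3 1 nM final; 37 °C 23.5 h; CellTiter-Fluor 30 min; fluorescence read.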

[2] = qHTS assay to identify small molecule antagonists of the thyroid receptor (TR) signaling pathway (AID 743065); further: nearly all actives have a fitted effect of over 55% in size; further: potency means the concentration at half of the fitted maximal effect
How it was run: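 GH3.TRE-Luc rat pituitary cells carrying two TR response elements driving luciferase were plated for 4 h, given compound plus 1 nM T3 (final), and incubated 23.5 h at 37 C. ONE-Glo luminescence measured reporter inhibition; CellTiter-Fluor fluorescence tracked cytotoxicity.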

[3] = system: thyroid hormone receptor (rat, GH3 cells); assay: qHTS assay to identify small molecule agonists of the thyroid receptor (TR) signaling pathway (AID 743066; calls by dose curve)
[4] = qHTS assay to identify small molecule antagonists of the estrogen receptor alpha (ER-alpha) signaling pathway - cell viability counter screen (AID 743074; calls by dose curve;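 further: HEK293 cells carrying ER-alpha-UAS-bla reporter stimulated with 17beta-estradiol; nearly all actives have a fitted effect of over 45% in size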)
[5] = qHTS assay to identify small molecule antagonists of the estrogen receptor alpha (ER-alpha) signaling pathway using the BG1 cell line - cell viability counter screen (AID 743081);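 further: compound given together with 17beta-estradiol as the ER stimulus; nearly all actives have a fitted effect of over 45% in size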; further: potency means the concentration at half of the fitted maximal effect
[6] = molecular target: Aromatase (Homo sapiens) (UniProt P11511); assay: qHTS assay to identify aromatase inhibitors (AID 743083); further: nearly all actives have a fitted effect of over 55% in size; further: potency means the concentration at half of the fitted maximal effect
[7] = molecular target: Estrogen receptor (Homo sapiens) (UniProt P03372); assay: qHTS assay to identify small molecule agonists of the estrogen receptor alpha (ER-alpha) signaling pathway (AID 743075; calls by dose curve;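 further: HEK293 GripTite cells with ER-alpha and UAS-driven beta-lactamase reporter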; further: potency means the concentration at half of the fitted maximal effect)
[8] = molecular target: Estrogen receptor (Homo sapiens) (UniProt P03372); assay: qHTS assay to identify small molecule agonists of the estrogen receptor alpha (ER-alpha) signaling pathway using the BG1 cell line (AID 743079); further: nearly all actives have a fitted effect of over 20% in size; further: potency means the concentration at half of the fitted maximal effect
[9] = molecular target: Estrogen receptor (Homo sapiens) (UniProt P03372); assay: qHTS assay to identify small molecule antagonists of the estrogen receptor alpha (ER-alpha) signaling pathway (AID 743069; active means well fitted curve in the direction sought with a large enough effect in the signal ratio in the repeat runs, not every such curve was filed as active; the % refers to the signal ratio)
How it was run: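 Estradiol-stimulated ER-alpha-UAS-bla HEK293 cells, 18 hr compound exposure at 37C. LiveBLAzer B/G substrate, 2 hr RT, fluorescence read.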

[10] = qHTS assay to identify small molecule antagonists of the estrogen receptor alpha (ER-alpha) signaling pathway using the BG1 cell line (AID 743080; calls by dose curve;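 further: BG1 cells stimulated with 17beta-estradiol alongside compound; series mostly up to about 70 µM; nearly all actives have a fitted effect of over 25% in size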)
How it was run: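 BG1-Luc-4E2 cells (endogenous full-length ER-alpha, stable 4×ERE-luciferase) were starved 5 days in phenol-red-free medium with 10% charcoal-stripped FBS, plated 24 h, then given compound plus 17beta-estradiol for 21.5 h at 37 C; ONE-Glo luminescence read after 30 min.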

Sequence of Aromatase (Homo sapiens) (P11511 whole entry, looked up): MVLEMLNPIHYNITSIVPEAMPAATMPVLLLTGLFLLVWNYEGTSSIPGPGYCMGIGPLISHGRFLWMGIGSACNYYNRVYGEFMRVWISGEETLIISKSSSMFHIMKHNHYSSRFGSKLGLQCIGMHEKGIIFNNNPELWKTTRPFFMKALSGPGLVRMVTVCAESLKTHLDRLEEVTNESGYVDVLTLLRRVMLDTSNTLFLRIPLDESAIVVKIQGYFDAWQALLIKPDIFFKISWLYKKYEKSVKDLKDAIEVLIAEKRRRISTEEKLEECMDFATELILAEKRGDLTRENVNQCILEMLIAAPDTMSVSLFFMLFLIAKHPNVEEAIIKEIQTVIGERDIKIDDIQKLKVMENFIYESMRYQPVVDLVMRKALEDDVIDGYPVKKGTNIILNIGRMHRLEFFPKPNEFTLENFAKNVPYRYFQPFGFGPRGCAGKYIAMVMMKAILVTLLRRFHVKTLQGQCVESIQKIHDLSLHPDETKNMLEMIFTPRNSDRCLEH
Sequence of Estrogen receptor (Homo sapiens) (P03372 whole entry, looked up): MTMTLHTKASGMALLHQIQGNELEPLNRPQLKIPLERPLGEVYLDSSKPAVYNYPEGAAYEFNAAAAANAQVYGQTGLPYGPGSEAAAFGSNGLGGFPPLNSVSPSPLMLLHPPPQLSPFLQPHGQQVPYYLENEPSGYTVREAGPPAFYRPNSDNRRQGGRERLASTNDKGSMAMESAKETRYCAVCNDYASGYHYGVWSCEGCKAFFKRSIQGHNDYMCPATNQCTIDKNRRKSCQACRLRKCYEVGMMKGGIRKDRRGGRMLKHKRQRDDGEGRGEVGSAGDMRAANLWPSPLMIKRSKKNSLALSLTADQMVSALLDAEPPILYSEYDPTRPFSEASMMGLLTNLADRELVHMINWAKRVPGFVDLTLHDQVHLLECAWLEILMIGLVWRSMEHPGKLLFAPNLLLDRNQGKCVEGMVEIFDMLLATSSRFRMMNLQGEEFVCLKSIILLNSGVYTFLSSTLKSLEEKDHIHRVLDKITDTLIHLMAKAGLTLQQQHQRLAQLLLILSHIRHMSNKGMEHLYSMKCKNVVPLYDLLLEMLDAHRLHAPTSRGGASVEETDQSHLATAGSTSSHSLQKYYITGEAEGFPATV

SMILES	Potency [1]	Potency [2]	Potency [3]	outcome [4]	Potency [5]	Potency [6]	Potency [7]	Potency [8]	Potency [9]	Potency [10]
N#Cc1c(F)cccc1F	inactive	inactive	inactive	inactive	inactive	inactive				
O=CNc1ccccc1	inactive	inactive	inactive	inactive	inactive	inactive				
CC1(C)[C@H]2CC[C@]1(C)[C@H](O)C2	inactive	inactive	inactive	inactive	inactive	inactive				
CCCCCc1ccc(N)cc1	inactive	inactive	inactive		inactive		inactive	inactive		
CCCCOc1ccc(CC(=O)NO)cc1	inactive	inactive	inactive		inactive	inactive				
CC(C)c1ccccc1C(C)C	54.5 µM (active)	61.2 µM (active)	inactive	inactive	inactive	inactive				
CCCCCC(CO)CCC (stereo not drawn)	inactive	inactive	inactive	inactive		inactive				
CC(C(=O)O)c1ccc(C(=O)c2ccccc2)s1 (stereo not drawn)	inactive	inactive		inactive	inactive	inactive	inactive		inactive	
Cc1c(Cn2ccnc2)c2ccccc2n1CCC(=O)O	inactive	inactive	inactive		inactive	inactive				
CCCC[C@H]1CN(CC2CCOCC2)C(=O)OC12CCN(C1(C)CCN(C(=O)c3c(C)ncnc3C)CC1)CC2	inactive	inactive	inactive	inactive	inactive	inactive				
CC(O)C1CCCCC1 (stereo not drawn)	inactive	inactive	inactive		inactive	inactive				
Cc1ccc(O)c([C@H](CCN(C(C)C)C(C)C)c2ccccc2)c1	11.9 µM (active)	26.6 µM (active)	inactive	inactive	inactive	inactive				
CCOC(=O)[C@H](CCc1ccccc1)N[C@H]1CCc2ccccc2N(CC(=O)O)C1=O	5.31 µM (active)	8.41 µM (active)		inactive	inactive	15 µM (active)				
CCCCCCCCCCCCCCCCCBr	inactive	inactive	inactive	inactive	inactive	inactive				
Cn1sccc1=O	30.6 µM (active)	30.6 µM (active)		inactive	inactive	inactive	inactive		inactive	inactive
S=C(S)NCCNC(=S)S	inactive	inactive	inactive		inactive	inactive				
CN1CCN(C2=Nc3cc(Cl)ccc3Nc3ccccc32)CC1	13.3 µM (active)	23.7 µM (active)		inactive	inactive	inactive	inactive			inactive
CN(C)CC/C=C1\c2ccccc2COc2ccccc21	13.3 µM (active)	23.7 µM (active)		inactive	inactive	inactive				
Nc1nc(CC(=O)O)cs1	inactive	inactive	inactive	inactive	inactive	inactive				
CNS(=O)(=O)Cc1ccc2[nH]cc(CCN(C)C)c2c1	inactive	inactive	inactive	inactive	inactive	inactive				

SMILES	Potency [1]	Potency [2]	Potency [3]	outcome [4]	Potency [5]	Potency [6]	Potency [7]	Potency [8]	Potency [9]	Potency [10]
O=C=NC1CCC(CC2CCC(N=C=O)CC2)CC1 (stereo not drawn)	inactive	inactive	inactive	inactive		inactive				
CCN(CCO)CCCC(C)Nc1ccnc2cc(Cl)ccc12 (stereo not drawn)	inactive	inactive	inactive	inactive	inactive	inactive				
O=C(c1ccccc1)c1ccc2n1CCC2C(=O)O (stereo not drawn)	inactive	inactive	inactive	inactive	inactive	inactive				
Nc1nc(N)c(-c2ccccc2)s1	inactive	inactive	inactive	inactive	inactive	inactive				
CCCCCCCCCCCCCCCC(=O)OC/C=C(C)/C=C/C=C(C)/C=C/C1=C(C)CCCC1(C)C	inactive	inactive	inactive	inactive	inactive	inactive				
COC(=O)CSc1cc(N=c2sc(=O)n3n2CCCC3)c(F)cc1Cl	inactive	inactive	inactive	inactive	inactive	inactive				
CC(=O)Nc1ccc(/C=N/NC(N)=S)cc1	inactive	inactive	inactive	inactive	inactive	inactive				
Cn1c(NCCN(CCO)CCCc2ccc([N+](=O)[O-])cc2)cc(=O)n(C)c1=O	inactive	inactive	inactive	inactive	inactive	inactive				
C=CC(=O)OCC(C)OCC(C)OCC(C)OC(=O)C=C (stereo not drawn)	38.6 µM (active)	24.3 µM (active)		inactive	inactive	43.3 µM (active)	61.7 µM [activator] (active)			
CCN(CC)CCNC(C(=O)OCCC(C)C)c1ccccc1 (stereo not drawn)	inactive		inactive	inactive	inactive	inactive	inactive	inactive	inactive	inactive
OCCC1CCCCN1 (stereo not drawn)	inactive	inactive		inactive	inactive	inactive	inactive	inactive	inactive	inactive
O=C(CCN1CCN2CCCC2C1)N1c2ccccc2Sc2ccc(Cl)cc21 (stereo not drawn)	21.1 µM (active)	18.8 µM (active)		inactive		inactive	inactive	inactive	inactive	inactive
CC[C@]12CCCN3CCc4c(n(c5ccccc45)C(=O)C1)[C@@H]32	8.04 µM (active)	7.17 µM (active)	inactive	inactive	inactive	11.4 µM (active)				
Cc1cc(C)c(S(=O)(=O)O)cc1N=Nc1cc(S(=O)(=O)O)c2ccccc2c1O	34.4 µM (active)		inactive	inactive	54.5 µM (active)	inactive				
CC(C)(C)c1ccc(OCC2CO2)cc1 (stereo not drawn)	inactive		inactive	inactive	inactive	inactive	inactive	39.4 µM (active)	inactive	
O=C(O)[C@@H]1[C@H]2C[C@H]3c4[nH]c5ccccc5c4CCN3C[C@@H]2CC[C@@H]1O	inactive		inactive	inactive	inactive	inactive	inactive	inactive	inactive	
COCCO	inactive			inactive	inactive	inactive	inactive	inactive	inactive	inactive
CC1=CCC(C(C)C)C=C1 (stereo not drawn)	inactive			inactive	inactive	inactive	inactive	inactive	inactive	inactive
O=c1c2ccccc2nnn1CCl		inactive	inactive	inactive	inactive	inactive	inactive	inactive	inactive	inactive
